Results as given in the supplement of paper PMC10646978.
± gives the standard deviation.

Columns and labels:
Details in all cases: modulator concentration 10 µM
[1] = system: RAW-Dual (murine macrophage reporter line); assay: NF-kB reporter (SEAP) activity fold change vs agonist alone; higher = enhanced NF-kB activity
Method in brief: (§1)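 RAW-Dual murine macrophage reporter cells were plated at 50 000 per well in 384-well plates, pin-transferred compound to 10 μM final, and pre-incubated for 1 hour at 37 °C before a PRR agonist was added and the cells incubated overnight. NF-κB activity was read from supernatant SEAP with QUANTI-Blue at 620 nm absorbance, and IRF activity from Lucia luciferase with QUANTI-Luc by luminescence. Each signal was expressed as fold change by dividing by the mean agonist-only control on the same plate. Two replicate plates were averaged, with errors obtained by propagation.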

[2] = system: RAW-Dual (murine macrophage reporter line); assay: IRF reporter (Lucia luciferase) activity fold change vs agonist alone; higher = enhanced IRF activity
Method in brief: as §1

[3] = system: RAW-Dual (murine macrophage reporter line); assay: viability score (confluency relative to resting cells, overnight) (fraction); higher = more viable, active = viable (0.7 or more)
Method in brief: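 RAW-Dual macrophages in 384-well plates were incubated overnight with compound, final concentration 10 μM. Confluency images from IncuCyte were processed in IncuCyte software into two masks covering all imaged wells. The viability score is each well's confluency relative to resting cells, and a compound met the cutoff when both masks exceeded 70% of resting cells.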

[4] = agonist: CpG ODN 1826 0.5 ug/mL

SMILES | NF-kB reporter [1, 4] | NF-kB reporter ([1]; agonist: LPS 0.1 ug/mL) | NF-kB reporter ([1]; agonist: MPLA […]) | IRF reporter ([2]; agonist: 3'3'-cGAMP 10 ug/mL) | IRF reporter ([2]; agonist: LPS 0.1 ug/mL) | IRF reporter ([2]; agonist: MPLA […]) | viability score [3]
COc1ccc(Cl)cc1C(=O)NCCc1ccc(S(=O)(=O)NC(=O)NC2CCCCC2)cc1 | 0.75 ± 0.067 | 0.932 ± 0.056 | 0.987 ± 0.09 | 1.06 ± 0.052 | 1.36 ± 0.099 | 1.44 ± 0.15 | 1 (active)
CCOc1nc2cccc(C(=O)O)c2n1Cc1ccc(-c2ccccc2-c2nnn[nH]2)cc1 [Prestw-1258] | 1.29 ± 0.26 | 1.16 ± 0.11 | 0.925 ± 0.074 | 0.918 ± 0.029 | 0.914 ± 0.093 | 1.14 ± 0.14 | 0.995 (active)
OC(C(=NN=C(c1ccccc1)C(O)c1ccccc1)c1ccccc1)c1ccccc1 (configuration not stated) | 0.662 ± 0.072 | 1.14 ± 0.072 | 1.03 ± 0.063 | 1.14 ± 0.038 | 1.48 ± 0.11 | 1.45 ± 0.19 | 0.974 (active)
Cn1nc(CNC(=O)c2cccc3ccccc23)cc1C1CC1 | 1.18 ± 0.067 | 0.852 ± 0.065 | 0.963 ± 0.025 | 0.833 ± 0.031 | 1.06 ± 0.059 | 0.962 ± 0.15 | 0.817 (active)
Clc1ccccc1C1Nc2cccc3cccc(c23)N1 | 1.04 ± 0.092 | 0.898 ± 0.091 | 0.867 ± 0.084 | 0.684 ± 0.06 | 0.967 ± 0.14 | 0.792 ± 0.14 | 0.97 (active)
Cc1cccc(Nc2ccccc2C(=O)O)c1C | 0.847 ± 0.063 | 0.923 ± 0.13 | 0.962 ± 0.035 | 1.03 ± 0.075 | 1.03 ± 0.092 | 0.98 ± 0.089 | 0.999 (active)
O=Cc1ccc(OC(=O)c2cccc(C(=O)Oc3ccc(C=O)cc3)c2)cc1 | 0.813 ± 0.064 | 0.851 ± 0.052 | 1.02 ± 0.092 | 0.975 ± 0.064 | 1.52 ± 0.088 | 1.69 ± 0.14 | 0.989 (active)
CCOc1ccccc1O[C@H](c1ccccc1)[C@H]1CNCCO1.CS(=O)(=O)O | 0.873 ± 0.095 | 0.979 ± 0.061 | 1.03 ± 0.055 | 0.82 ± 0.045 | 0.905 ± 0.15 | 0.897 ± 0.074 | 0.99 (active)
O=c1[nH][nH]c(=O)c2c(N=Cc3cc4c(cc3[N+](=O)[O-])OCO4)cccc12 | 0.878 ± 0.082 | 0.823 ± 0.074 | 0.961 ± 0.096 | 0.983 ± 0.031 | 1.13 ± 0.18 | 1.22 ± 0.28 | 0.995 (active)
CC(C)(C)c1ccc(C2=NC(=Cc3cccc4ccccc34)C(=O)O2)cc1 | 0.986 ± 0.078 | 1.05 ± 0.082 | 0.97 ± 0.034 | 0.857 ± 0.11 | 1.1 ± 0.11 | 1 ± 0.19 | 1 (active)
CC(C)(Oc1ccc(CCNC(=O)c2ccc(-c3ccc(Cl)cc3)o2)cc1)C(=O)O | 1.09 ± 0.087 | 1.03 ± 0.078 | 0.976 ± 0.062 | 0.942 ± 0.067 | 1.39 ± 0.22 | 1.08 ± 0.1 | 1.01 (active)
COc1cc(OC)c(NC(=O)C2CCCN(c3ccc(-c4ccc(C)c(C)c4)nn3)C2)cc1Cl (configuration not stated) | 1.04 ± 0.09 | 1.04 ± 0.081 | 0.93 ± 0.04 | 0.964 ± 0.052 | 1.09 ± 0.066 | 1 ± 0.15 | 1.01 (active)
CC(Cc1ccccc1)NC(=O)C1COc2ccccc2O1 (configuration not stated) | 0.662 ± 0.13 | 1.12 ± 0.09 | 1.13 ± 0.14 | 0.979 ± 0.048 | 0.965 ± 0.13 | 1.15 ± 0.12 | 0.919 (active)
O=C(NC(=S)Nc1ccccc1C(F)(F)F)c1cccc(I)c1 | 0.927 ± 0.088 | 0.989 ± 0.076 | 0.9 ± 0.066 | 0.989 ± 0.025 | 1.24 ± 0.13 | 1.09 ± 0.14 | 1.01 (active)
CCN(CC)CC(=O)Nc1c(C)cccc1C.Cl | 1.03 ± 0.079 | 0.968 ± 0.063 | 1.03 ± 0.051 | 0.89 ± 0.075 | 0.927 ± 0.039 | 0.865 ± 0.11 | 0.997 (active)
CCOc1ccccc1NC(=O)NCc1sc(-c2ccccc2Cl)nc1C | 0.768 ± 0.19 | 1.07 ± 0.058 | 0.98 ± 0.072 | 0.89 ± 0.048 | 0.926 ± 0.17 | 0.898 ± 0.11 | 1 (active)
CC12CC3CC(C)(C1)CC(N)(C3)C2 [Prestw-978] | 0.916 ± 0.073 | 0.95 ± 0.092 | 0.996 ± 0.095 | 1.26 ± 0.045 | 0.925 ± 0.078 | 0.844 ± 0.17 | 0.979 (active)
COc1ccc(C2NC(=O)C(O)=C2C(C)=O)cc1 (configuration not stated) | 0.734 ± 0.057 | 0.884 ± 0.11 | 1.09 ± 0.095 | 0.914 ± 0.047 | 1.29 ± 0.085 | 1.41 ± 0.12 | 1.01 (active)
COC(c1ccccc1)(c1ccccc1)C(Oc1nc(C)cc(C)n1)C(=O)O (configuration not stated) [Prestw-1497] | 0.986 ± 0.077 | 0.945 ± 0.07 | 0.936 ± 0.091 | 1.09 ± 0.052 | 1.31 ± 0.18 | 1.44 ± 0.32 | 1.05 (active)
CC(N)c1ccc(Nc2ncc3cc(-c4ccncc4)ccc3n2)cc1.Cl.Cl.Cl (configuration not stated) | 0.419 ± 0.069 | 1.26 ± 0.08 | 2.73 ± 0.16 | 0.173 ± 0.014 | 0.28 ± 0.05 | 0.42 ± 0.042 | 0.174 (inactive)
CN(c1ccccc1)c1nnc(C(C)(C)C)c(=O)[nH]1 | 1.05 ± 0.079 | 0.951 ± 0.076 | 1.01 ± 0.048 | 1.03 ± 0.039 | 0.908 ± 0.11 | 0.863 ± 0.24 | 0.994 (active)
CN1CCN(c2ccc3nc(-c4c(N)c5c(F)cccc5[nH]c4=O)[nH]c3c2)CC1 | 0.277 ± 0.1 | 1.19 ± 0.35 | 1.39 ± 0.59 | 0.0238 ± 0.0011 | 0.491 ± 0.07 | 0.197 ± 0.015 | 0.799 (active)
COc1ccc(S(=O)(=O)NCCn2nc(C(F)(F)F)cc2C2CC2)cc1 | 0.935 ± 0.077 | 1.09 ± 0.083 | 1.04 ± 0.029 | 0.996 ± 0.037 | 0.953 ± 0.096 | 0.834 ± 0.15 | 0.979 (active)
CC(O)(CNC(=O)NCc1ccc(F)cc1)c1ccc(-c2ccccc2)cc1 (configuration not stated) | 0.998 ± 0.053 | 1.14 ± 0.12 | 0.873 ± 0.077 | 1.08 ± 0.056 | 1.32 ± 0.1 | 1.62 ± 0.14 | 0.966 (active)
Cl.NCc1ccc(S(N)(=O)=O)cc1 | 0.998 ± 0.097 | 0.965 ± 0.047 | 0.998 ± 0.078 | 0.964 ± 0.058 | 0.962 ± 0.038 | 0.928 ± 0.13 | 1 (active)
NC(N)=NN=Cc1ccc(OS(=O)(=O)c2ccccc2)cc1 | 0.0965 ± 0.0075 | 0.954 ± 0.048 | 1.18 ± 0.14 | 0.929 ± 0.044 | 0.93 ± 0.058 | 1.04 ± 0.13 | 0.433 (inactive)
